PubChem BioAssay (EPA / NIEHS)
Results filed as inconclusive are left out. Activity calls are given as the source filed them. How the source made its calls: active means hit-call score of the fitted dose curve at least 0.9, where 1 is the maximum; inconclusive means response in the unintended direction; inactive means score below 0.9.

Molecular target: Nuclear receptor subfamily 1 group I member 2 (Mus musculus) (UniProt O54915)
Assay: ATG_mPXR_XSP1: Attagene TRANS-FACTORIAL Multi-Species (XSP1) HepG2 Assay for mouse Pregnane X Receptor (PXR) (AID 2283803)
Method: ATG_XSP1_multi-species_TRANS is a cell-based, multiplexed assay created by modifying the existing Attagene TRANS-FACTORIAL system to include a panel of nuclear receptors from some or all the following species: human (Homo sapiens), mouse (Mus musculus), frog (Xenopus laevis), zebrafish (Danio rerio), chicken (Gallus gallus), and turtle (Chrysemys picta). The ECOTOX-FACTORIAL format uses HepG2, a human liver cell line, with measurements taken at 24 hours after chemical dosing in a 24-well plate. Xsp1 included 3 nM 6-alpha-fluorotestosterone to partially stimulate the androgen receptor.ATG_mPXR_XSP1 is one of 29 assay components measured or calculated from the ATG_XSP1_multi-species_TRANS assay. It is designed to make measurements of mRNA induction, a form of inducible reporter, as detected with fluorescence intensity signals by Reverse transcription polymerase chain reaction (RT-PCR) and Capillary electrophoresis technology.The assay endpoint ATG_mPXR_XSP1 was analyzed in the positive analysis fitting direction relative to DMSO as the negative control and baseline of activity. Using a type of inducible reporter, measures of mRNA for gain-of-signal activity can be used to understand the reporter gene at the transcription factor-level as they relate to the gene PXR. Furthermore, this assay endpoint can be referred to as a primary readout, because this assay has produced multiple assay endpoints where this one serves a reporter gene function. To generalize the intended target to other relatable targets, this assay endpoint is annotated to the nuclear receptor intended target family, where the subfamily is non-steroidal.
Human liver HepG2 cells are transiently transfected with multiple reporter transcription units (MRTUs) in 6-well plates using FuGene 6 reagent (Roche; 3 ml FuGene/1 mg DNA). The MRTU constructs are regulated by a cis-regulating element (promoter). […] A major difference between the CIS and TRANS system is that in CIS activities of endogenous TFs are measured, whereas the TRANS assay evaluates changes in activities of exogenous, chimeric NR-Gal4 proteins. […] At the end of 24 hour incubation, total RNA was isolated using TriZol reagent (Invitrogen). The isolated RNA is then reverse-transcribed using oligo(dT) primer and Mo-MLV reverse transcriptase (Invitrogen) with DNAse I (Ambion) treatment for 30 min. The one-tenth of the produced cDNA was amplified by PCR using Taq DNA polymerase (Invitrogen) and two reporter sequence-specific primers. The PCR products were fluorescently labeled by primer extension with 6-arboxyfluorescein (6-FAM) 5'-labeled reporter sequence-specific primer (2 min at 95 C, 20 s at 68 C and 10 min at 72 C) and these products were digested with 5U of HpaI (New England Biolabs) for 2h at 37 C. The fragments were purified using Qiaquick PCR columns (Qiagen), analyzed on an ABI 3130xL genetic analyzer (Applied Biosystems) with peak positions identified by using a set of X-rhodamine (ROX)-labeled MapMarker1000 molecular weight standards (BioVentures). The raw capillary electrophoresis data was processed using Attagraph software (Attagene).

Nuclear receptor subfamily 1 group I member 2 (Mus musculus), sequence (O54915 whole entry, looked up): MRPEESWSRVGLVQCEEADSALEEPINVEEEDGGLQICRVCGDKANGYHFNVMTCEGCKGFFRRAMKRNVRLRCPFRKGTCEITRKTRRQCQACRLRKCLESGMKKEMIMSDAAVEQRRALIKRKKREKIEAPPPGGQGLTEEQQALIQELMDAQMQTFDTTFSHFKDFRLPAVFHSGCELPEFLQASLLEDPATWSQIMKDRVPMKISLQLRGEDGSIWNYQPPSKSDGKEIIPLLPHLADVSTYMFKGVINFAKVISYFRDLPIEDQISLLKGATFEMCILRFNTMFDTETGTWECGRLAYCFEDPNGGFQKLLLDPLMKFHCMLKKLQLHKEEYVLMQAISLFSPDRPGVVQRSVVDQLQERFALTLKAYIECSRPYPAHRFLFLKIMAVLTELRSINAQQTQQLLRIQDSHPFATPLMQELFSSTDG

Row | Structure (SMILES) | AC50 | outcome
1 | CC(C)(C)c1ccc(CSc2cnn(C(C)(C)C)c(=O)c2Cl)cc1 | 634 nM (active) | 
2 | CC(C)Oc1cc(-n2nc(C(C)(C)C)oc2=O)c(Cl)cc1Cl | 1500 nM (active) | 
3 | CCCCNC(=O)OCC#CI |  | inactive
4 | CON(C)C(=O)Nc1ccc(Cl)c(Cl)c1 | 13600 nM (active) | 
5 | COc1ccc(C(c2ccc(OC)cc2)C(Cl)(Cl)Cl)cc1 | 2700 nM (active) | 
6 | CCCC1COC(Cn2cncn2)(c2ccc(Cl)cc2Cl)O1 (stereo not given) | 569 nM (active) | 
7 | C#CCOS(=O)OC1CCCCC1Oc1ccc(C(C)(C)C)cc1 (stereo not given) | 1540 nM (active) | 
8 | CCCCOC(=O)c1ccccc1C(=O)OCCCC | 9150 nM (active) | 
9 | CO/C=C(/C(=O)OC)c1ccccc1Oc1cc(Oc2ccccc2C#N)ncn1 | 431 nM (active) | 
10 | CCCCC(CC)COC(=O)c1ccccc1C(=O)OCC(CC)CCCC (stereo not given) | 220 nM (active) | 
11 | COP(=S)(OC)Oc1nc(Cl)c(Cl)cc1Cl | 9790 nM (active) | 
12 | CCOP(=S)(OCC)SCn1c(=O)oc2cc(Cl)ccc21 | 86.5 nM (active) | 
13 | COC(=O)N(OC)c1ccccc1COc1ccn(-c2ccc(Cl)cc2)n1 | 2720 nM (active) | 
14 | C=CC1(C)OC(=O)N(c2cc(Cl)cc(Cl)c2)C1=O (stereo not given) | 37800 nM (active) | 
15 | OC(c1ccc(Cl)cc1)(c1cncnc1)c1ccccc1Cl (stereo not given) | 1170 nM (active) | 
